In PubChem BioAssay AID623868 (Vanderbilt High Throughput Screening Facility, 2012):
Among all 2,100 compounds or so, about 760 (36%) were called active. Not all results are given here. Values without a mark were called inactive.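 How the source made its calls: active means thallium-flux fluorescence traces judged by eye to show enhanced or reduced glutamate response, manual score 1 or -1, so both directions (some results past the limit were not filed as active); inactive means the rest, including fluorescent or raised-baseline compounds.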

Test: thallium influx changes without GIRK channels – cell-based, HEK-293 rmGlu8, no GIRK, thallium flux, counter-screen for GIRK activator project, confirmation (AID 623868);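 further: extra codes mark interference with 3 for fluorescent and 4 for baseline rise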
Conditions: thallium flux fluorescence, at 10 µM, actives lie on both sides, codes: 1 enhancer, -1 blocker, 0 none, thallium stimulus containing EC20 glutamate
With `Fc1ccc2nc(-c3ccccc3)nc(SCc3nnc(-c4ccccc4)o3)c2c1` the manual score was 1 (active).
With `CC1CCN(c2ccccc2NC(=S)NC(=O)c2cccs2)CC1` the manual score was 1 (active).
Compound `COc1ccc(Cn2nnnc2C(c2ccc(F)cc2)N2CCN(C3CCCC3)CC2)cc1` (configuration not stated) has a manual score of 0.
For `S=C1NC(c2ccccc2)=NCN1c1ccc(Cl)cc1`, the manual score was 1 (active).
With `CC(C)c1ccccc1NC(=O)COC(=O)/C=C/c1cccc([N+](=O)[O-])c1` the manual score was 0.
For `COc1cc(OC)cc(-c2nnc(Nc3nc4c(F)cccc4s3)o2)c1`, the manual score was 1 (active).
`COC(=O)c1ccc(NC(=O)C23CC4CC(C2)CC(n2cncn2)(C4)C3)cc1` gave a manual score of 0.
With `CCCCn1nnc(NC(=S)NC(=O)c2ccc(-c3cccc(Cl)c3Cl)o2)n1` the manual score was 1 (active).
Work on `O=C(CSCC(=O)N1CCCCC1)Nc1nc(-c2ccc(Cl)s2)cs1` yielded a manual score of 0.
With `CCCCn1c(-c2csc(C(C)C)c2)n[nH]c1=S` the manual score was 1 (active).
For `COC(=O)c1ccc(CSc2nc3c(c(=O)n2-c2ccc(F)cc2)SCC3)o1`, the manual score was -1 (active).
Compound `O=c1[nH]c(CS(=O)(=O)c2ccccc2)nc2ccccc12` has a manual score of 0.
Compound `Cc1ccc(-c2cnc(NC(=O)CCC(=O)N3CCCCC3)n2C)cc1` has a manual score of 0.
`CC1(C)CC(=O)C2=C(C1)NC(SCC(=O)Nc1ccccc1)=C(C#N)C2c1ccco1` (configuration not stated) showed a manual score of 0.5.
For `CCSc1ccccc1C(=O)Nc1cccnc1`, the manual score was 0.
In the case of `CC(=O)c1cccc(NC(=S)NC(=O)c2cccc(C)c2)c1`, the manual score is reported as 0.5.
`C=CCNCc1cccn1-c1sc2c(c1C#N)CCCC2` showed a manual score of 0.
For `Cc1ccc(OCC(=O)NNC(=O)C(C)Sc2ncnc3sc(C)c(C)c23)cc1` (configuration not stated), the manual score was 1 (active).
Compound `CCOC(=O)C1CCCN(c2ncnc3c2oc2ccccc23)C1` (configuration not stated) has a manual score of 0.
Work on `CC(C)CCn1c(S(=O)(=O)O)nc2ccccc21` yielded a manual score of 0.
For `O=C(CCCCn1c(=O)c2ccccc2n(CC(=O)NC2CCCC2)c1=O)NCc1ccco1`, the manual score was 0.
Compound `Cc1cccc2cc(/C=C3\N=C(c4ccccc4)OC3=O)c(N3CCOCC3)nc12` has a manual score of 3.
In the case of `CC(C)Cn1c2c(c(O)c(C(=O)Nc3ncccc3O)c1=O)CCCC2`, the manual score is reported as -1 (active).
For `CCCC(=O)Nc1ccc(NC(=O)C2CC2)cn1`, the manual score was 0.
In the case of `O=C(c1oc(=O)c2ccccc2c1-c1ccccc1)N1CCN(C2CCCCC2)CC1`, the manual score is reported as 0.
For `CC(c1ccc(F)cc1)n1c(-c2ccc3ccccc3n2)n[nH]c1=S` (configuration not stated), the manual score was 1 (active).
`O=C(CCc1nc(-c2ccccc2F)no1)NCCN1CCN(Cc2ccccc2)CC1` gave a manual score of 0.
For `S=c1[nH]nc(-c2ccc(Br)o2)n1Cc1ccccc1`, the manual score was 1 (active).
In the case of `Oc1[nH]c2ccccc2c1N=NC(=S)NCC1CCCO1` (configuration not stated), the manual score is reported as 1 (active).
With `CC1CCCC(NC(=S)NC(=O)c2ccccc2Br)C1C` (configuration not stated) the manual score was 1 (active).
For `CC(C)Oc1cccc(C(=O)NC(=S)N2CCN(c3ccc(C(F)(F)F)cc3[N+](=O)[O-])CC2)c1`, the manual score was 1 (active).
With `O=c1sc(N2CCN(c3ccccc3F)CC2)nc2ccsc12` the manual score was 0.
For `CC(C)Oc1ccccc1C1Nc2ccccc2C(=O)N1c1ccc2c(c1)OCCO2` (configuration not stated), the manual score was 0.
`CCN1CCN(C(=O)c2ccc3c(=O)n(C4CCCC4)c(=S)[nH]c3c2)CC1` gave a manual score of 0.
Compound `COc1ccc(C(=O)Nc2ccc(Oc3ncnc4sc(-c5ccccc5)cc34)cc2)cc1OC` has a manual score of 0.
In the case of `CCc1cccc(NC(=O)CSC2=NS(=O)(=O)c3ccccc32)c1`, the manual score is reported as 0.
`N#Cc1ccc(-c2csc(NC3=NCCCCC3)n2)cc1` showed a manual score of 0.
In the case of `COC(=O)c1ccccc1NC(=S)NC(NC(=O)c1ccccc1[N+](=O)[O-])C(Cl)(Cl)Cl` (configuration not stated), the manual score is reported as 1 (active).
`CCOC(=O)CSc1nc2ccc(Nc3nc(N4CCOCC4)nc(N4CCOCC4)n3)cc2s1` gave a manual score of 0.
For `O=c1c2ccc(Cl)cc2[nH]c(=S)n1CCC1=CCCCC1`, the manual score was 1 (active).
Work on `S=C(NCc1cccs1)Nc1cccc(Cl)c1` yielded a manual score of 0.
For `CCOc1ccccc1OCCCCCc1c(C)n[nH]c1C`, the manual score was 0.
For `CCN1CCN(c2ccc(NC(=O)CCc3c(C)nc4c(-c5ccccc5)c(C)nn4c3C)cc2)CC1`, the manual score was 0.
With `CC(C)C(=O)NC(=S)N(Cc1ccccc1)Cc1ccccc1` the manual score was 1 (active).
`CN=C1SC(C(=O)O)CC(=O)N1C` (configuration not stated) gave a manual score of 0.
Work on `CCOC(=O)C1=C(NC(=S)NC(=O)c2ccccc2)c2ccccc2CC1(C)C` yielded a manual score of 0.
`COc1cccc(NC(=O)NCCCSC2CCCCC2)c1` showed a manual score of 0.
With `Cc1cccc(NC(=S)NC(=O)c2cc(-c3ccccc3)nc3ccccc23)c1` the manual score was 0.
`CCCn1c(NCc2ccc(N(C)C)cc2)nc2ccccc21` showed a manual score of 0.
For `Oc1c(N=Nc2ccccn2)ccc2ccccc12`, the manual score was 1 (active).
Compound `CCc1ccc(/C=c2\s/c(=C\C(=O)C(C)(C)C)[nH]c2=O)cc1` has a manual score of 0.
In the case of `COc1ccccc1NC(=O)c1cc(C(=O)Nc2ccccc2OC)cc(N2C(=O)CCC2=O)c1`, the manual score is reported as 0.
For `O=C(Nc1ccccc1-c1nnn(CC(=O)N2CCc3ccccc3C2)n1)C1CCC1`, the manual score was -1 (active).
`Clc1cccc(CSc2nnc(-c3ccccn3)n2Cc2ccco2)c1` gave a manual score of -0.5.
In the case of `CCCCOC(=O)c1ccc(NC(=S)NC(=O)c2c(Cl)cnn2CC)cc1`, the manual score is reported as 1 (active).
With `O=C(NCc1cccs1)c1cccnc1C(=O)O` the manual score was 0.
For `Cc1ccnc(NC(=S)NC(=O)c2cccs2)c1`, the manual score was 1 (active).
In the case of `Cc1ccc2c(c1)NC(=O)CC(c1ccccc1)=N2`, the manual score is reported as 0.
`Cc1nc2nc(Cc3ccccc3)[nH]n2c(=O)c1Cc1ccccc1` showed a manual score of 0.
For `COc1ccc(OC)c(C2C(C(=O)c3cccs3)=C(O)C(=O)N2c2cc(C)on2)c1` (configuration not stated), the manual score was -1 (active).
For `CCCCOc1ccc(C(=O)OC2CC(C)N(C)CC2C)cc1` (configuration not stated), the manual score was 0.
For `O=C(CSCc1ccc(Br)cc1)N=Nc1c(O)[nH]c2ccccc12`, the manual score was 1 (active).
`CCCCc1ccc(NC(=S)Nc2ccc(Cl)c(S(=O)(=O)N(C)C)c2)cc1` gave a manual score of 0.
For `CCCc1nnc2n1N=C(c1ccc(OC)c(OC)c1)CS2`, the manual score was -0.5.
In the case of `Cc1cccc(-c2nc(CN3CCCC(C(=O)NC4CCCCC4)C3)c(C)o2)c1` (configuration not stated), the manual score is reported as 0.
`CCOn1c(=O)c(-c2cccs2)[n+]([O-])c2ccccc21` showed a manual score of 3.
With `O=C(NNC(=O)c1sccc1-n1cccc1)c1cccc(Cl)c1` the manual score was 1 (active).
